# Results reported in the supplement of paper PMC10941209.
# System: HFF
# Experiment: cell viability relative to DMSO control; higher = less cytotoxic
# Settings: 1 µM; 72 h
# Method: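 Single-dose cytotoxicity screen of the MMV Pandemic Response Box at 1 uM on human foreskin fibroblasts (HFF), 72 h at 37 C. Viability measured by MTT (OD 550 nm) and normalised to the DMSO control (% survival).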
row,Compound,cell viability [%]
1,CCc1nc2ccc(Cl)cn2c1C(=O)NCc1ccc(N2CCC(c3ccc(OC(F)(F)F)cc3)CC2)cc1,63.2
2,CCC[C@H](NC(=O)[C@@H]1[C@H]2CCC[C@H]2CN1C(=O)[C@@H](NC(=O)[C@@H](NC(=O)c1cnccn1)C1CCCCC1)C(C)(C)C)C(=O)C(=O)NC1CC1,61.8
3,O=C(Nc1ccc(F)cc1)c1nn(-c2ccccc2)c(=O)cc1Cl,71
4,CCOC(=O)Nc1cc(NC(C)CC(C)CN(CC)CC)c2nc(-c3ccccc3)c(-c3ccccc3)nc2n1 (configuration not stated),78.5
5,O=C(Nc1ccc(-c2ccccc2)cc1)C1=C(O)C(Cc2ccccc2)OC1=O (configuration not stated),69.3
6,CCc1cc(O)c(Oc2cccnc2N)cc1F,65.5
7,CC(=O)O[C@H]1C[C@@]2(C)[C@@H](C[C@@H](O)[C@H]3[C@@]4(C)CC[C@@H](O)[C@@H](C)[C@@H]4CC[C@@]32C)/C1=C(\CCC=C(C)C)C(=O)O,63.5
8,O=C(Nc1ccc(Cl)c(C(F)(F)F)c1)C(CCCl)C(=O)Nc1ccc(Cl)c(C(F)(F)F)c1,79
9,Fc1ccc(-n2cc(Cn3c(-c4cccc(F)c4)nc4ccccc43)nn2)cc1,71.1
10,CN(Cc1ccc(C(C)(C)C)cc1)Cc1cccc2ccccc12,62.8
11,COc1nc2ccc(Br)cc2cc1[C@@H](c1ccccc1)[C@@](O)(CCN(C)C)c1cccc2ccccc12,72.3
12,CC(C)(C)c1cc(C(=O)/C(C#N)=N/Nc2cccc(Cl)c2)no1,53
13,COc1ccc2c(c1OC)C(=O)OC2C1c2c(cc3c(c2OC)OCO3)CCN1C (configuration not stated),74.8
14,CCCCOC(=O)Nc1cc2nc(C3CCCCC3)[nH]c2cc1N(CC)CC,72.1
15,CCc1c(O)nc2ccc(F)cc2c1OCC1CCC1,56.8
16,O=C(Nc1nnc(-c2ccc(Cl)cc2)o1)c1ccc(F)cc1,65.9
17,Cc1c[nH]c(=O)nc1NCc1ccccc1,66.7
18,CCCCCCCCC(CP(=O)(O)C(C)N)C(=O)O (configuration not stated),61.8
19,CC(C)Oc1ccc(-c2nc(-c3cccc4c3CC[C@@H]4NCCO)no2)cc1C#N,65.4

row,Compound,cell viability [%]
1,Cc1cccc(C)c1C(=O)Nc1nc(-c2ccccn2)cc2ccccc12,74.7
2,CC[C@H]1OC(=O)[C@H](C)[C@@H](O[C@H]2C[C@@](C)(OC)[C@@H](O)[C@H](C)O2)[C@H](C)[C@@H](O[C@@H]2O[C@H](C)C[C@H](N(C)C)[C@H]2O)[C@](C)(O)C[C@@H](C)C(=O)[C@H](C)[C@@H](O)[C@]1(C)O,71.6
3,O=C(NN1C(=O)[C@@H]2[C@@H]3C=C[C@@H]([C@H]4C[C@@H]34)[C@@H]2C1=O)c1ccc(C(F)(F)F)cc1,71.8
4,O=C(NCc1ccc(F)cc1)c1c(O)c2ncccc2[nH]c1=O,50.8
5,O=C(Cc1ccccc1F)Nc1nc2ccccc2[nH]1,69.7
6,O=C1NC(=S)N/C1=C\c1cc(Br)cc(Br)c1O,72.6
7,COc1ccc(-n2cnc3cc(NCc4ccco4)ccc32)cc1,52
8,CCOC(=O)/C=C/[C@H](C[C@@H]1CCNC1=O)NC(=O)[C@@H](CC(=O)[C@@H](NC(=O)c1cc(C)on1)C(C)C)Cc1ccc(F)cc1,73.2
9,CCc1cc(Nc2cc(=O)n(CCN3CCN(C(=O)c4ccccc4)CC3)c(=O)[nH]2)ccc1C,68.7
10,Cn1cncc1[C@@](N)(c1ccc(Cl)cc1)c1ccc2c(c1)c(-c1cccc(Cl)c1)cc(=O)n2C,61.1
11,CCC(CC)[C@H](NC(C)=O)[C@@H]1[C@H](O)[C@@H](C(=O)O)C[C@H]1NC(=N)N,73.5
12,O=C(NNC(=S)Nc1ccc(Cl)cc1)c1ccncc1,64.2
13,CC[C@@H]1C(=O)OC[C@@H]1Cc1cncn1C,62.8
14,NC(=O)c1c(N)sc2c1CCCCC2,74.1
15,NS(=O)(=O)c1ccc(NC(=O)NC(c2ccccc2)c2ccccc2)cc1,72.8
16,Oc1cc(-c2cccc3ccccc23)[nH]n1,66.8
17,CN(C/C=C/C#CC(C)(C)C)Cc1cccc2ccccc12,64.9
18,Cc1c(F)cccc1NC(=O)Nc1ccc(Cl)c(S(=O)(=O)[C@H]2CCCNC2)c1O,60.8
